# Values without a mark were called inactive.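 The calls were made as follows: active = viability loss from added drug above about 55%, and viability with drug at most 40%, in both replicates (limit read from the data, passing the limit was not always enough); inconclusive = both conditions met in only one replicate; inactive = neither replicate meets both conditions.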
# Assay: MRP1 drug-resistance reversers in H69AR cells – cell-based, doxorubicin co-treatment, pilot screen (AID 601)
# Details: H69AR cells + 2 uM doxorubicin, CellTiter-Glo, 72 h; at 10 µM; stronger effect = higher value
row,Structure (SMILES),differential viability (reversal)
1,COc1ccc(OC)c(CNC(=O)CCN2C(=O)COc3ccccc32)c1,3.34%
2,Cc1ccc(C(=O)CSc2nnc(CNc3ccc(C)cc3C)o2)cc1,0.795%
3,CCn1c(SCc2cccc(C(F)(F)F)c2)nnc1-c1ccco1,9%
4,O=C(CC1CCCCC1)NCc1ccccn1,12.9%
5,c1ccc(-c2nn3nnnc3c3ccccc23)cc1,0.43%
6,CN=C(Nc1ccc2c(c1)OCO2)SC1CC(=O)N(c2ccccc2)C1=O (stereo not given),-0.04%
7,O=C1c2ccccc2C(=O)N1CCCCN1CCN(CCCCN2C(=O)c3ccccc3C2=O)CC1,12.7%
8,Cc1cccc(-n2ncc(C#N)c2N)c1,3.67%
9,Cc1cc(NC(=O)COc2ncnc3sc(C)c(C)c23)no1,3.08%
10,O=C(CN1C(=O)CCS(=O)(=O)c2ccccc21)NCc1ccc(F)cc1,3.11%
11,C=CCSc1n[nH]c(-c2ccc(OC)cc2)n1,2.41%
12,COc1ccc(N2CCN(C(=O)CN3C(=O)C4CC=CCC4C3=O)CC2)cc1 (stereo not given),3.03%
13,CSC1CCCCC1(O)CSc1nc2c(cc1C#N)CCCC2 (stereo not given),-2.66%
14,O=C(CCCCn1c(=O)[nH]c2ccsc2c1=O)NCc1cccnc1,2.01%
15,CCc1nnc(NC(=O)OCc2ccccc2)s1,7.5%
16,O=C(CP(=O)(c1ccccc1)c1ccccc1)N1CCCCC1,19%
17,Cc1nc(NC2=NCN(CCc3ccccc3)CN2)nc2c(C)cccc12,-15.7%
18,O=C(c1ccc(CNS(=O)(=O)c2cccc(C(F)(F)F)c2)cc1)N1CCOCC1,12%
19,CCNc1oc(COc2ccccc2F)nc1C#N,22.9%
20,CC1CC(C)CN(CCCNC(=O)c2ccc3c(c2)NC(=O)C(N2CCCCC2)S3)C1 (stereo not given),4.94%

row,Structure (SMILES),differential viability (reversal)
1,CS(=O)(=O)N(CC(=O)NC1CC1)c1cccc(F)c1,5.87%
2,O=C(CCCNS(=O)(=O)c1ccccc1)NCc1ccco1,6.58%
3,CCOC(=O)CSC1=Nc2ccccc2C2=NC(CC(=O)NCc3cccs3)C(=O)N12 (stereo not given),5.7%
4,Cc1ccc(-c2nnn(CC(=O)N(CC(=O)NCC3CCCO3)c3ccccc3)n2)o1 (stereo not given),2.55%
5,O=C(c1ccncc1)N1CCN(C(=O)c2cccs2)CC1,5.42%
6,CC(=O)CC(=O)Nc1ccccc1NC(C)=O,8.12%
7,O=C(O)C1CC=CCC1C(=O)Nc1cccc(C(=O)N2CCCCC2)c1 (stereo not given),7.67%
8,C#CCN1C(=O)C(O)(CC(=O)c2cc(OC)ccc2OC)c2ccccc21 (stereo not given),-16.8%
9,Cn1c(COc2ccccc2)nnc1SCC(=O)Nc1ccc(N2CCOCC2)c(Cl)c1,11.6%
10,Nn1cnnc1SCC(=O)Nc1ccc2c(c1)OCCO2,-1.08%
11,N#Cc1nc(COc2ccccc2)oc1NCCN1CCOCC1,11.7%
12,CSc1nnc(-c2cnccn2)n1C,0.99%
13,Cc1ccc(OCc2nnc(SCC(=O)N3CCOCC3)n2C)cc1,17.4%
14,Cc1[nH]nc2c1C1(CCN(C(=O)c3ccccc3)CC1)C(C#N)=C(N)O2,3.04%
15,COc1ccc(S(=O)(=O)NC(CC(=O)NCc2ccco2)c2ccco2)cc1 (stereo not given),22.1%
16,COc1ccc(C(=O)N2CCOCC2)cc1Br,5.83%
17,Cn1c(=O)c2ccccc2n(Cc2ccccc2F)c1=O,-5.55%
18,CN(C)C(=O)C12CCC(C)(c3nc4ccccc4nc31)C2(C)C (stereo not given),2.95%
19,CC1(C)NC(=O)N(CCOc2cccc(Cl)c2Cl)C1=O,14.6%
20,Cc1nn(Cc2ccccc2)c(C)c1NC(=O)CCC(=O)O,-8.23%

# Reference: PubChem BioAssay
